Experimental data reported in PubChem BioAssay AID1456 (Vanderbilt High Throughput Screening Facility, 2008).
Among all 190,000 compounds or so, about 4,100 (2.2%) were called active. This excerpt belongs to a sample that is enriched for actives. Values without a mark were called inactive.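 Rule for the calls: active = thallium flux slope and its plate-corrected score both differing from the plate sample mean at a set confidence after two filtering rounds, in either direction; inactive = the rest.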

Target: Solute carrier family 12 member 5 (Homo sapiens) (UniProt Q9H2X9)
Sequence (Q9H2X9 whole entry, looked up): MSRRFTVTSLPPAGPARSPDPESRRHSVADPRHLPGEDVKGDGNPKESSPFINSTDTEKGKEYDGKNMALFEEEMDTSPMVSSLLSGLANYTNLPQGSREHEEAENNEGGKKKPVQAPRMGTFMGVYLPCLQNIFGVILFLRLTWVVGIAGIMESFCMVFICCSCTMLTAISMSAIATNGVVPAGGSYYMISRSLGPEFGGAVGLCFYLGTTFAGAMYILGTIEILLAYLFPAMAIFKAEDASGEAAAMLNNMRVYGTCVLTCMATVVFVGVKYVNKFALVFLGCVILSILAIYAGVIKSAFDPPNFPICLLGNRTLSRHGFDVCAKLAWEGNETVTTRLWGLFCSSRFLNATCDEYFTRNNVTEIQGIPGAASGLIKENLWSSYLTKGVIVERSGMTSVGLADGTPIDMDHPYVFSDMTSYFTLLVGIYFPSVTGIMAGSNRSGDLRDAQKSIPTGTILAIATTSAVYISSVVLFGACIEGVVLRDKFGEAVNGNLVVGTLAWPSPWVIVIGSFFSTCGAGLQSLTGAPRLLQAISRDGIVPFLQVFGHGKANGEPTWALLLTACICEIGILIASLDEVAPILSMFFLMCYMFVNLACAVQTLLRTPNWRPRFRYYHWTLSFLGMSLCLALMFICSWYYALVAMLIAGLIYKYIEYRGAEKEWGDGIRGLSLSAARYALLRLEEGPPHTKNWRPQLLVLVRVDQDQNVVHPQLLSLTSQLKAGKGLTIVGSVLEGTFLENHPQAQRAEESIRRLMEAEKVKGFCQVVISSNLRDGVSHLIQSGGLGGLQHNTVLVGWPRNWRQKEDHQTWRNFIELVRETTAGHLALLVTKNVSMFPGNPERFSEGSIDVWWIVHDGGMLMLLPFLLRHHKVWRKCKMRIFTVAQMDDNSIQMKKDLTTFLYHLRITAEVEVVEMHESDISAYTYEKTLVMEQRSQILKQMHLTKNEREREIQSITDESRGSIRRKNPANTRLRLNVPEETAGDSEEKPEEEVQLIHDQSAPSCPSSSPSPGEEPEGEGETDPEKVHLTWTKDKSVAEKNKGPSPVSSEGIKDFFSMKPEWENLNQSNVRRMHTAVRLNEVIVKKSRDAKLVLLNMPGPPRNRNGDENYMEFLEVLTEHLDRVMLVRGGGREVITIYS
Test: KCC2 cotransporter modulators, thallium flux, primary screen, cell-based, HEK293 KCC2, FluoZin-2 fluorescence, MLSMR (AID 1456);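 note: slope of fluorescence scaled to starting intensity during 10 to 20 s after thallium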
Conditions: KCC2 cells, thallium flux FluoZin-2 fluorescence; at 10 µM

Row | SMILES | B-score of Tl+ flux slope (higher = more flux/activation; lower = inhibition)
1 | CC1=CC(C)(C)NC(=S)N1NC(=O)c1ccccc1Cl | 1.28
2 | COCCN1C2=C(COC(C)(C)C2)C(=S)NC1c1ccccc1 (stereo not given) | -0.146
3 | O=C(Nc1ccn(Cc2ccccc2)n1)c1cccc(F)c1 | -4.17 (active)
4 | CC(C)(C)c1ccc(CCC2OCC(CN3CCOCC3)O2)cc1 (stereo not given) | 0.742
5 | O=S(=O)(c1ccccc1)N1CN(Cc2ccc(F)cc2)c2nc3ccccc3nc21 | -1.17
6 | CCOc1cccc(C(=O)Nc2nnc(-c3cccs3)s2)c1 | -0.21
7 | O=C(CSc1nc2ccccc2s1)Nc1ccc(C(=O)O)cc1 | 0.381
8 | COCc1cc(=O)[nH]c(SC)n1 | -0.453
9 | CCCCN(C)Cc1c(C)[nH]c2ccc(Cl)cc2c1=O | -0.235
10 | C/C=C(\C)C(=O)N1CC2(CC(c3cccc(NC(=O)CCCCC)c3)=NO2)C[C@@H]1C(N)=O (stereo not given in full) | -0.00449
11 | c1ccc(C2c3[nH]c4ccccc4c3CCN2Cc2cccn2-c2cccnc2)nc1 (stereo not given) | -1.15
12 | Cn1cnc([N+](=O)[O-])c1Sc1n[nH]c(N)n1 | 0.197
13 | CC1(C)CCSC(/C=C/c2ccccc2)=N1 | -1.21
14 | O=C(Cn1c(-c2ccc(Cl)cc2)noc1=O)N1CCN(c2ccccc2F)CC1 | -4.49 (active)
15 | CC(C)N1CCC(=NNc2ccc([N+](=O)[O-])cc2S(=O)(=O)N2CCOCC2)CC1 | 0.0282
16 | Cc1cc(C)n(CC(C)NCc2c(C(=O)N3CCOCC3)nc3c(C)cccn23)n1 (stereo not given) | 0.104
17 | O=C(Nc1ccccc1)Nc1nc2ccccc2s1 | 0.018
18 | CCC1(C)Cc2c(sc3nc(SC)[nH]c(=O)c23)CO1 (stereo not given) | 0.823
19 | Cc1ccccc1-c1n[nH]c(=S)n1/N=C/c1ccc(-c2ccccc2Br)o1 | 5.28 (active)
20 | CCOC(=O)C1CCN(CCC(=O)Nc2cccc(C)c2)CC1 | 0.406

Row | SMILES | B-score of Tl+ flux slope (higher = more flux/activation; lower = inhibition)
21 | COc1ccc(Cl)cc1NC(=O)CN(C)C(=O)CNC(=O)C12CC3CC(CC(C3)C1)C2 | 0.0604
22 | O=C(NNS(=O)(=O)c1ccccc1C(F)(F)F)c1cc2ncc(C(F)(F)F)cc2s1 | -0.726
23 | COc1ccc(NC(=O)COC(=O)c2ccc(NS(=O)(=O)/C=C/c3ccccc3)cc2)cc1 | 4.56 (active)
24 | c1ccc(-c2nnc(SCc3nc4ccccc4[nH]3)o2)cc1 | -1.33
25 | Clc1cccc(N=C2NN=C(c3ccc4c(c3)OCCO4)CS2)c1 | 1.95
26 | CCNC(=S)Nc1ccc(OC(F)(F)F)cc1 | -0.759
27 | O=C(COc1ccccc1[N+](=O)[O-])N/N=C/c1ccc[nH]1 | 1.37
28 | O=C(O)c1ccc(/C=N/Nc2nc(N3CCCCC3)nc(N3CCCCC3)n2)cc1 | -1.4
29 | COc1ccc(C(=O)C2CCCN(C(=O)c3cnsn3)C2)c(C)c1 (stereo not given) | -0.0096
30 | CCOC(=O)C(=Cc1ccccc1OC)C(=O)OCC | -0.438
31 | COc1ccc(C)cc1S(=O)(=O)Nc1cccc(Cl)c1Cl | 2.43 (active)
32 | CCCCn1c(=S)[nH]c2ccccc2c1=O | 92.1 (active)
33 | O=C(CCCN1C(=O)/C(=C/c2ccccc2)SC1=S)Nc1ccc(O)cc1 | -0.0883
34 | CCn1c(-c2ccncc2)n[nH]c1=S | -0.798
35 | c1ccc2c(c1)OCC(c1nn3cnnc3s1)O2 (stereo not given) | -0.604
36 | CSc1sc(C(=O)NNC(=O)c2ccc(Cl)cc2)c2c1C=CCC2 | 12.5 (active)
37 | COc1ccc(CNC(=O)CCC(=O)Nc2nnc(C(C)C)s2)cc1 | 0.0451
38 | Cc1cccc(N2CCN(Cc3nc(C4CC4)no3)CC2)n1 | -0.346
39 | Cc1cccc(-n2c(=O)c3c(C)c(C)sc3n(CC(N)=O)c2=O)c1 | 0.771
40 | O=c1[nH]c2ccccc2s1 | 10.2 (active)

Row | SMILES | B-score of Tl+ flux slope (higher = more flux/activation; lower = inhibition)
41 | C=CCC(Nc1ccccc1)c1cccc(OC)c1OC (stereo not given) | -1.46
42 | CC(CC(=O)N1CCN(c2ccccc2)CC1)c1ccccc1 (stereo not given) | -0.358
43 | CC(CO)(CO)NC(=O)c1ccc(=O)[nH]n1 | -0.424
44 | CCn1c(SCC(=O)N/N=C/c2ccncc2)nc2ccccc21 | -0.7
45 | COc1ccc(CC2(CO)CCN(Cc3cnn(C)c3)CC2)cc1 | 0.00537
46 | COc1ccc2c(CN3CCN(S(=O)(=O)c4cccs4)CC3)cc(=O)oc2c1 | -3.36
47 | Cc1c(NC(=O)CSc2nnnn2-c2ccc(C(=O)O)cc2)c(=O)n(-c2ccccc2)n1C | 1.95
48 | Cc1ccc(C)c(NC(=O)C(OC(=O)c2ccc(C)s2)c2ccccc2)c1 (stereo not given) | 0.676
49 | Cc1ccc2c(c1)nnc1nnc(SCC(=O)O)n12 | -0.0291
50 | O=c1c2ccccc2nc2n1C1(CCCCC1)Cc1ccccc1-2 | -0.241
51 | Cc1cc(C)c2cc(CN(Cc3cccs3)Cc3nnnn3CC3CCCO3)c(=O)[nH]c2c1 (stereo not given) | -3.73 (active)
52 | COC(=O)c1cc2occc2n1Cc1nc(-c2ccccc2C)oc1C | 0.574
53 | CCC(=O)NNc1cc(=O)c2c(=O)n(C)c(=O)n(C)c2[nH]1 | 1.26
54 | CCOC(=O)c1cccnc1NC(=O)c1ccncc1 | 0.477
55 | C/C(Cc1ccccc1)=N\NC(=O)CNC(=O)c1ccc2c(c1)OCCO2 | 0.0985
56 | O=C(c1cccc(C(=O)N2CCc3ccccc32)n1)N1CCc2ccccc21 | 0.134
57 | O=C(Nc1ccc(C(=O)O)cc1)/C(=C/c1ccc([N+](=O)[O-])cc1)NC(=O)c1ccccc1 | -0.11
58 | O=C(NCc1ccco1)c1nc(-c2ccccc2)n(-c2ccccc2)n1 | -2.03
59 | O=C(N/N=C/c1ccc(Br)o1)c1cncc(Br)c1 | 7.4 (active)
60 | Cc1ccc(C)c(NC(=S)NNC(=S)Nc2ccc(C(C)C)cc2)c1 | 4.26 (active)
